Experimental data from PubChem BioAssay (NCI).
Values joined by “and” are separate entries in the source; they are usually repeats but may differ in a detail not shown here. Equal entries are not always repeated. This is part of a sample that, as a whole, favours compounds with a hit. Of some 83,000 tested, about 20% had one in any assay.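 Cell lines were cultured in 96-well plates, exposed to a single compound concentration, and assessed for percent growth 48 hours later.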 Active and inactive are the calls of the source. How the source made its calls: active means growth percent below 10; inactive means the rest.

System: MDA-MB-468 breast
Test: NCI-60 one-dose screen, 48 h (100 = growth as untreated, 0 = no growth, -100 = all killed)
Details: 10 µM unless noted

Row | Compound | growth
1 | CC(=O)c1c(C)c2cnc(Nc3ccc(N4CCNCC4)cn3)nc2n(C2CCCC2)c1=O | 26.9% (inactive)
2 | CCCCCCCCc1cc[n+](CC(=O)c2ccc(Br)cc2)cc1 | -87% (active)
3 | CC(=O)[C@H]1CC[C@H]2[C@@H]3CCC4=CC(=O)C=C[C@]4(C)[C@H]3CC[C@]12C | 87.5% (inactive)
4 | O=C1N=c2ccccc2=C1c1sc(=Nc2ccccc2)n(Nc2ccccc2)c1O | 123% (inactive)
5 | Cn1cc(-c2csc(-c3cn(CCCN4CCOCC4)c4ccccc34)n2)c2cccnc21 | 65.1% (inactive)
6 | Cc1ccc2ccccc2c1C[n+]1ccccc1 | 50.5% (inactive)
7 | COc1ccc(Br)c(C=O)c1 | 84.5% (inactive)
8 | COc1cc(-c2cc(=O)oc3cc(O)ccc23)c(OC)c2c1OCO2 | 67.7% (inactive)
9 | NC(=O)SCC(=O)Nc1ccc(S(N)(=O)=O)cc1 | 91.4% (inactive)
10 | O=C(CSc1nccc(Nc2ccc(S(=O)(=O)Nc3nccs3)cc2)n1)c1ccc(C(F)(F)F)cc1 | 97% (inactive)
11 | COc1ccccc1NC(=O)COc1ccc(/C=C2/Oc3cc4occc4c(OC)c3C2=O)cc1OC | 102% (inactive)
12 | CC1CCN(S(=O)(=O)c2ccc(S(=O)(=O)N3CCCC(c4nc5c(nnn5Cc5cccc(Cl)c5)c(=O)[nH]4)C3)cc2)CC1 (stereo not given) | 27.7% (inactive)
13 | COc1ccc(/C=N\NC(=O)CN2CCN(c3cc4c(cc3F)c(=O)c(C(=O)N/N=C/c3ccc(OC)c(OC)c3)cn4C3CC3)CC2)cc1OC | -27.6% (active)
14 | CCCCCCCCCCCCSC1=C(Cl)C(=O)C(OC)=C(OC)C1=O | 20.9% (inactive)
15 | COc1cc(N=Nc2cc(S(=O)(=O)O)cc3cc(S(=O)(=O)O)cc(O)c23)c(C)cc1N=Nc1c(S(=O)(=O)O)cc2cc(Nc3ccccc3)ccc2c1O | 115% (inactive)
16 | COc1cc(C(=O)/C=C/c2c(C)n([O-])c3ccc(C(F)(F)F)cc3[n+]2=O)cc(OC)c1OC | 36.8% (inactive)
17 | Cc1nc2ccccc2c(/C=C/c2ccc(Cl)cc2)c1C(=O)/C=C/c1ccc(C(F)(F)F)cc1 | -65.8% (active)
18 | O=C1CCC23OC(c4ccccc4N12)C(O)C(O)C3O (stereo not given) | 114% (inactive)
19 | CCCCCO/N=C\c1c2c(O)c3c(O)c(C)c4c(c3c1O)C(=O)C(C)(O/C=C\C(OC)C(C)C(OC(C)=O)C(C)C(O)C(C)C(O)C(C)/C=C\C=C(\C)C(=O)N2)O4 (stereo not given) | 0.538% (active)
20 | CN1CCN(c2ccc(Nc3c4ccccc4nc4ccccc34)cc2)CC1 | 102% (inactive)

Row | Compound | growth
21 | O=C(c1ccccc1)N1N=C(c2ccc(-n3ccc(C(F)(F)F)n3)c(F)c2)CC1c1ccc[nH]1 (stereo not given) | 108% (inactive)
22 | O=c1sn(-c2cccc3ccccc23)c(=O)n1Cc1ccccc1 | 106% (inactive)
23 | CCn1cc(-c2ccnc(NCCNS(=O)(=O)c3cccc4ccccc34)c2)c(-c2cccc(O)c2)n1 | 90.3% (inactive)
24 | O=C1Nc2cc(-c3cccc([N+](=O)[O-])c3)ccc2/C1=C/c1ccc[nH]1 | -7.17% (active)
25 | COc1ccc(-c2cc(=O)c3c(O)cc(O)cc3o2)cc1 | 121% (inactive) and 96.2% (inactive)
26 | N#Cc1c(-c2ccc(Cl)cc2)nc(NCCO)[nH]c1=O | 119% (inactive)
27 | NC(N)=Nc1ccc(Oc2cccc(Nc3ccc(Br)c(C(F)(F)F)c3)c2)cn1 | -80.3% (active)
28 | O=C1/C(=C\c2ccc(F)cc2)CN(C(=O)c2ccccc2F)C/C1=C\c1ccc(F)cc1 | -74% (active)
29 | Nc1ccn([C@@H]2O[C@H](COP(=O)(O)O[C@@H]3C[C@H](n4cc(F)c(=O)[nH]c4=O)O[C@@H]3COP(=O)(O)O[C@@H]3C[C@H](n4cc(F)c(=O)[nH]c4=O)O[C@@H]3COP(=O)(O)O[C@@H]3C[C@H](n4cc(F)c(=O)[nH]c4=O)O[C@@H]3COP(=O)(O)O[C@@H]3C[C@H](n4cc(F)c(=O)[nH]c4=O)O[C@@H]3COP(=O)(O)O[C@@H]3C[C@H](n4cc(F)c(=O)[nH]c4=O)O[C@@H]3COP(=O)(O)O[C@@H]3C[C@H](n4cc(F)c(=O)[nH]c4=O)O[C@@H]3COP(=O)(O)O[C@@H]3C[C@H](n4cc(F)c(=O)[nH]c4=O)O[C@@H]3COP(=O)(O)O[C@@H]3C[C@H](n4cc(F)c(=O)[nH]c4=O)O[C@@H]3COP(=O)(O)O[C@@H]3C[C@H](n4cc(F)c(=O)[nH]c4=O)O[C@@H]3COP(=O)(O)O[C@@H]3C[C@H](n4cc(F)c(=O)[nH]c4=O)O[C@@H]3COP(=O)(O)OCCOCCOCCOCCOCCOCCO)[C@H](O)C2O)c(=O)n1 (stereo not given in full) | 77% (inactive)
30 | CCOc1ccc(NC(=O)c2ccccc2-c2ccccc2C(=O)O)cc1 | 101% (inactive)
31 | CCCCc1ccc(NC(=O)N(CCCl)N=O)cc1 | 91.4% (inactive)
32 | COC(=O)CCCCCn1c2ccccc2c2c3c(c4c5ccccc5[nH]c4c21)C(=O)N(O)C3=O | 45.3% (inactive)
33 | Cc1nc2cccc(NCc3ccc(C(=O)NO)cc3)c2c(=O)n1-c1ccccc1 | -15.3% (active)
34 | CC(C)=CCC[C@](C)(O)[C@H]1CC[C@]2(C)[C@@H]1CC[C@@H]1[C@@]3(C)C/C(=C/c4ccccc4)C(=O)C(C)(C)[C@@H]3CC[C@]12C | 94.7% (inactive)
35 | CCN1CC2=C(Nc3nc(SC)[nH]c(=O)c3C2c2cc(OC)c(OC)c(OC)c2)/C(=C/c2cc(OC)c(OC)c(OC)c2)C1 (stereo not given) | 95.8% (inactive)
36 | Cc1cc(N2CCCCCC2)nc(NC2CCCC(Nc3ccnc4cc(Cl)ccc34)C2)n1 (stereo not given) | -63.9% (active)
37 | COc1cc2c(cc1O)CC[C@@H]1[C@@H]2CC[C@]2(C)[C@@H](OCCCN(C)C)CC[C@@H]12 | -58.5% (active)
38 | COc1cc(C(=O)NNC(=O)c2ccc(NC(=O)CCl)cc2)cc(OC)c1OC | 70.3% (inactive)
39 | COc1cc(/C=C/C(=O)c2cc(OC)c(OC)c(OC)c2)ccc1OCc1ccc(F)cc1 | 17.8% (inactive)
40 | O=C1c2[nH]cc(CN[C@@H]3CCCN3)c2C(=O)c2c1c(O)c1ccccc1c2O | -92.4% (active)
